40 compounds from PubChem BioAssay (NCATS) can be followed below.

The source made the active and inactive calls. Calls follow the shape of the dose curve; as a rule, active = well fitted curve in the direction sought with a large enough effect; inconclusive = small, poorly fitted or top-dose-only effect, or another doubt; inactive = no such curve, though single readings can be large or run the other way.

Chain of Guanine nucleotide-binding protein G(i) subunit alpha-1 (Homo sapiens) (P63096 whole entry, looked up): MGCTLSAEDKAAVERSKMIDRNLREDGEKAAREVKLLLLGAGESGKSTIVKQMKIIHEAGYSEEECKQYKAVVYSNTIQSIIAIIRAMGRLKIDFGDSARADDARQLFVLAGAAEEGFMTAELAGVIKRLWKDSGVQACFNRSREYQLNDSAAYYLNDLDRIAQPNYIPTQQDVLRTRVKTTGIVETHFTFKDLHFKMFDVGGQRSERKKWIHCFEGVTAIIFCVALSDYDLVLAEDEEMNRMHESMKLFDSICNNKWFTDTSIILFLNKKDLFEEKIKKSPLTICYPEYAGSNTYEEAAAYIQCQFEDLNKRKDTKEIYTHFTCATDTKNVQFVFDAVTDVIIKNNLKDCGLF

In the assay the target is Guanine nucleotide-binding protein G(i) subunit alpha-1 (Homo sapiens) (UniProt P63096). In words: qHTS Assay for Inhibitors of RGS12 GoLoco Motif Activity (Green Fluorophore) (AID 879).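 Also: 0% = labeled peptide with Gαi1 and full inhibition = labeled peptide alone without protein; negative values mean loss of peptide binding seen as reduced polarization.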 As to conditions: Galphai1/FITC-RGS12 GoLoco peptide, fluorescence polarization; series mostly up to 57.1 µM; activity, negative = inhibition: at the top concentration. From the text:
Assay Overview: NIH Molecular Libraries Screening Centers Network [MLSCN] NIH Chemical Genomics Center [NCGC] MLSCN Grant: NS053754-01 Assay Provider: Siderovski, David P, University of North Carolina at Chapel Hill G-protein-coupled receptors (GPCRs) are major targets for drug discovery. The regulator of G-protein signaling (RGS)-protein family has important roles in GPCR signal transduction. RGS proteins contain a conserved RGS-box, which is often accompanied by other signaling regulatory elements. RGS proteins accelerate the deactivation of G proteins to reduce GPCR signaling; however, some also have an effector function and transmit signals. Combining GPCR agonists with RGS inhibitors should potentiate responses, and could markedly increase the agonist's regional specificity. The diversity of RGS proteins with highly localized and dynamically regulated distributions in brain makes them attractive targets for pharmacotherapy of central nervous system disorders. […] A complex of Gai1 and fluorescently labeled G-alpha-binding peptide (the "GoLoco motif") derived from RGS12 is incubated with library members. Inhibitors of the binding are detected by a decrease in the fluorescence polarization (FP) of the fluorophore. Protein was supplied by Prof. David Siderovski, University of North Carolina at Chapel Hill.
Assay Protocol: Reagents/Controls: Assay Buffer: 10 mM Tris-HCl, 150 mM NaCl, 0.1 mM GDP (prepared fresh), and 0.05% NP40 at pH 7.5. […] 10 nM FITC labeled peptide/50 nM protein in columns 1, 2, 5 - 48. Titration of unlabeled peptide control ([H][…][NH2], custom synthesized and HPLC-purified by Tufts University Core Facility) from 10 mM, then 1:2 dilution, 16-point in duplicate, pin-transferred to column 2, rows 1 to 32. Column 1 is neutral. FITC-labeled RGS12-GoLoco peptide was custom-synthesized and HPLC-purified by Michael Berne of Tufts University Assay Steps. Four uL of reagents were dispensed to 1536-well Greiner black solid-bottom plates. Compounds and controls (23 nL) were transferred via Kalypsys PinTool. The plates were incubated for 10 min at room temperature, and then read on ViewLux (Perkin-Elmer) High-throughput CCD imager using FITC polarization filter sets for the fluorescein-labeled decapeptide probe.During dispense, reagent bottles were kept submerged into 4 deg C water bath and all liquid lines were covered with aluminum foil to minimize probe and protein degradation. All screening operations were performed on a Kalypsys robotic system (Kalypsys, Inc., San Diego, CA) containing one RX-130 and two RX-90 anthropomorphic robotic arms.
In general terms: Quantitative high-throughput screening tests each substance at several concentrations.
Consider `O=C1NC(O)=NC1(c1ccccc1)c1ccccc1`, for which the “activity, negative = inhibition” value is 3.72% (inactive).

As for `Ic1ccc(N2CCN(Cc3c[nH]c4ncccc34)CC2)cc1`, the “activity, negative = inhibition” value is 13.4% (inactive).

Regarding `CN(C)c1nc(N)c(C(=O)N=C(N)N)nc1Cl`, the “activity, negative = inhibition” value is -8.35% (inactive). Same read-out and setting: in the case of `O=c1[nH]c2cc(Cl)c(Cl)cc2[nH]c1=O` it was -12.3% (inactive). With `C[N+]1(C)CCC(OC(=O)C(c2ccccc2)c2ccccc2)CC1`, the “activity, negative = inhibition” value is -17.8% (inactive). Regarding `O=C(O)[C@@H]1C[C@@H](C(=O)O)N1`, the “activity, negative = inhibition” value is -2.59% (inactive).

On to `N#C/C(=C\c1ccc(O)c(O)c1)C(=O)c1ccc(O)c(O)c1`, for which the “activity, negative = inhibition” value was 90.8% (inactive). `Oc1cc2c(cc1O)CN(C(=S)NCCc1ccc(Cl)cc1)CCC2`: the “activity, negative = inhibition” value was -13.4% (inactive). On to `C[N+](C)(CCCCCC[N+](C)(C)CCCN1C(=O)c2cccc3cccc(c23)C1=O)CCCN1C(=O)c2cccc3cccc(c23)C1=O`, for which the “activity, negative = inhibition” value was 3.15% (inactive). Same read-out and setting: under `N#C/C(=C\c1ccc(O)c(O)c1)C(=O)NCCCc1ccccc1` stands 7.11% (inactive).

In the case of `Oc1ccccc1O`, the “activity, negative = inhibition” value is -20.8% (inactive).

In the case of `O=S(=O)(c1cccc2c(I)cccc12)N1CCCNCC1`, the “activity, negative = inhibition” value was 11.7% (inactive).

`CN(C)C(N)=NCCC[C@H](N)C(=O)O`: the “activity, negative = inhibition” value was -10.8% (inactive). As to `NC(N)=NC(=O)c1nc(Cl)c(N2CCCCCC2)nc1N`, the “activity, negative = inhibition” value is 9.74% (inactive). Regarding `CN1CCc2ccccc2Cc2[nH]c3ccccc3c2CC1`, the “activity, negative = inhibition” value is -5.64% (inactive). Same read-out and setting: in the case of `COc1cccc(C(=O)NCCN2CCN(c3ccc(Cl)cc3)CC2)c1` it was -13.1% (inactive). With `N[C@@H](CC(=O)O)C(=O)O`, the “activity, negative = inhibition” value was -11.9% (inactive). On the same count and under the same terms, under `CN=c1nc(-c2ccccc2)n(-c2ccccc2)s1` stands -25.8% (inactive); under `Cn1c(=O)c2[nH]c(-c3ccccc3)nc2n(C)c1=O`, -8.43% (inactive). Turning to `O=C(Nc1cccc(C(=O)Nc2ccc(S(=O)(=O)O)c3cc(S(=O)(=O)O)cc(S(=O)(=O)O)c23)c1)Nc1cccc(C(=O)Nc2ccc(S(=O)(=O)O)c3cc(S(=O)(=O)O)cc(S(=O)(=O)O)c23)c1`, the “activity, negative = inhibition” value was -15.6% (inactive). As for `O=c1[nH]c2cc([N+](=O)[O-])c([N+](=O)[O-])cc2[nH]c1=O`, the “activity, negative = inhibition” value is -20.9% (inactive). As for `N#C/C(=C\c1c[nH]c2ccccc12)C(=O)c1ccc(O)c(O)c1`, the “activity, negative = inhibition” value is 12.7% (inactive). The same measure, in the same setting: under `COC1=C(OC)C(=O)c2ccccc2C1=O` stands -3.82% (inactive); under `O=C(O)c1cc(=O)c2ccccc2[nH]1`, -12.3% (inactive); under `O=C1C(SCCO)=C(SCCO)C(=O)c2ccccc21`, -6.69% (inactive). The same measure, in the same setting: under `CC1(C)CCC=[N+]1[O-]` stands -7.09% (inactive). Consider `CCCCCCCC/C=C\CCCCCCCC(=O)NCCO`, for which the “activity, negative = inhibition” value is 6.45% (inactive).

As for `CC(C)NC[C@H](O)COc1cccc2[nH]ccc12`, the “activity, negative = inhibition” value was -3.1% (inactive). With `NCCNC(=O)c1ncsc1-c1cccc(F)c1`, the “activity, negative = inhibition” value was -8.57% (inactive).

In the case of `COc1cc(OC)c(/C=C2/C(=O)Nc3ccccc32)c(OC)c1`, the “activity, negative = inhibition” value was 9.26% (inactive).

Consider `O=Nc1ccc2oc(=O)ccc2c1`, for which the “activity, negative = inhibition” value was -2.37% (inactive). Still for that read-out and setting: under `CN(C)c1nc2c(Br)c(Br)c(Br)c(Br)c2[nH]1` stands 2.38% (inactive). With `CNCC[C@H](Oc1ccc(C(F)(F)F)cc1)c1ccccc1`, the outcome was inactive. As to `c1cnc2c(c1)ccc1cccnc12`, the “activity, negative = inhibition” value is -19.9% (inactive). Same read-out and setting: in the case of `N#C/C(=C\c1ccc(O)c(O)c1)C(=O)NCc1ccccc1` it was 10.1% (inactive); in that of `CCCCN1CCC(n2c(=O)[nH]c3ccccc32)CC1`, -17.2% (inactive); in that of `NC[C@@H]1O[C@H](C23CC4CC(CC(C4)C2)C3)Cc2c1ccc(O)c2O`, 2.86% (inactive). Same read-out and setting: in the case of `Brc1c(Br)c(Br)c2n[nH]nc2c1Br` it was -17.3% (inactive). Same read-out and setting: in the case of `CCCn1c(=O)c2[nH]c(-c3ccc(OCC(=O)NCCN)cc3)nc2n(CCC)c1=O` it was -8.73% (inactive). As for `NC(=O)C(=O)O`, the “activity, negative = inhibition” value is -10.5% (inactive).
